For assay [1], the target named is Retinoic acid receptor RXR-alpha (Homo sapiens) (UniProt P19793). In words: qHTS assay to identify small molecule agonists of the RXR signaling pathway (AID 1159527; calls by dose curve; note: nearly all actives have a fitted effect of over 35% in size). In a few lines:
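Cells plated at 2,000/well, rested 5 hr at 37 C, pin-dosed with DMSO compound solutions, incubated 16 hr, then loaded with B/G FRET substrate for 2 hr at RT before dual-emission fluorescence reading.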

Assay [2] in a line: qHTS assay to identify small molecule agonists of the RXR signaling pathway - cell viability counter screen (AID 1159529).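 Note: HEK 293T cells carrying an RXR-alpha UAS beta-lactamase reporter; nearly all actives have a fitted effect of over 50% in size.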 The method in brief: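 Steps: seed RXR-alpha-UAS-bla HEK 293T cells in assay medium containing 2% charcoal-stripped FBS; incubate 5 hr; add compounds in DMSO; incubate 16 hr at 37 C; after the bla read, add CellTiter-Glo and read luminescence at 30 min.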

A short description of assay [3]: qHTS assay to identify small molecule antagonists of the retinoic acid receptor (RAR) signaling pathway (AID 1159552; note: nearly all actives have a fitted effect of over 50% in size). In a few lines:
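Retinol at 1 uM final stimulated RARE-luciferase expression in C3RL4 cells exposed to test compounds for 6 hr at 37 C. Reduced luminescence, read 30 min after detection reagent, indicated pathway antagonism.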
For orientation: Quantitative high-throughput screening tests each substance at several concentrations.

Assay [4] can be described thus: qHTS assay to identify small molecule agonists of the retinoic acid receptor (RAR) signaling pathway (AID 1159553). The settings on record: C3RL4 RARE luciferase reporter, agonist, 6 h; activation: at 73.3 µM (top of the series). The method in brief:
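C3RL4 RARE-luciferase cells were seeded at 1,000/well and grown overnight at 37 C, then exposed to compounds for 6 hr at 37 C, 5% CO2. Luciferase reagent was added and luminescence was read after 30 min at room temperature.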

The nature of assay [5]: qHTS assay to identify small molecule antagonists of the estrogen related receptor (ERR) signaling pathway from Tox21 library - cell viability counter screen (AID 1224834). Note: nearly all actives have a fitted effect of over 30% in size. The method in brief: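 ERR reporter cells, 2,000 per well, rested 6 h, then exposed to compound in DMSO for 17.5 hours at 37 C. Viability read as fluorescence after 30 min with CellTiter-Fluor.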
A short description of assay [6]: qHTS assay to identify small molecule agonists of the constitutive androstane receptor (CAR) signaling pathway - cell viability counter screen (AID 1224836). Note: nearly all actives have a fitted effect of over 45% in size. In a few lines: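 Cells were seeded and incubated 4 hrs. Compounds were added across 15 concentrations together with PK11195 at 0.75 uM final. Plates were incubated 23 hrs at 37 C. CellTiter-Fluor was added and fluorescence measured.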

A short description of assay [7]: qHTS assay to identify small molecule antagonists of the constitutive androstane receptor (CAR) signaling pathway - cell viability counter screen (AID 1224837). Note: nearly all actives have a fitted effect of over 45% in size. In a few lines:
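HepG2 cells stably carrying hCAR and CYP2B6-2.2kb reporter, stimulated with 50 nM CITCO and compounds at 15 concentrations for 23 h at 37 C. Viability measured by CellTiter-Fluor fluorescence.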

The nature of assay [8]: qHTS assay to identify small molecule antagonists of the estrogen related receptor signaling pathway with the pleiotropic PPARgamma coactivator (PGC) from Tox21 10K library - cell viability counter screen (AID 1224840; active = well fitted cell-killing curve with a large enough effect in the repeat runs, not every such curve was filed as active; note: nearly all actives have a fitted effect of over 40% in size). The method in brief: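 PGC/ERR cells (2,000/well) plated 6 h, then compound-treated for 17.5 h at 37 C. Viability measured by CellTiter-Fluor fluorescence after 30 min at 37 C, multiplexed with the pathway assay.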

Assay [9] concerns the target Thyrotropin receptor (Homo sapiens) (UniProt P16473). In words: qHTS assay to identify small molecule agonists of the thyroid stimulating hormone receptor (TSHR) signaling pathway (AID 1224843; calls by dose curve; note: nearly all actives have a fitted effect of over 45% in size). The method in brief:
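Cell line HEK293 with TSHR; density 800/well. Exposure 30 min RT. Readout HTRF cAMP (cAMP-d2/anti-cAMP-cryptate), 1 h RT before reading.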

Assay [10] can be described thus: qHTS assay to identify small molecule agonists of the hypoxia (HIF-1) signaling pathway - cell viability counter screen (AID 1224844; calls by dose curve; note: nearly all actives have a fitted effect of over 50% in size). In a few lines:
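HRE-bla ME-180 cells, 2,000/well in 0.5% dialyzed FBS medium, treated 17 h at 37C with compounds. Viability read in the same wells as the bla reporter, by CellTiter-Glo luminescence after 30 min at room temperature.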

Assay [11] in a line: qHTS assay to identify small molecule agonists of H2AX (AID 1224845; active = well fitted activation curve with a large enough effect in the signal ratio in the repeat runs, not every such curve was filed as active; the % refers to the signal ratio). The method in brief:
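Wild-type CHO-K1 cells plated overnight, then exposed 3 hr at 37C to compounds at 15 concentrations (0.76% DMSO). Lysed, then HTRF anti-pH2AX(S139)-cryptate/anti-H2AX-d2 detection after 24 hr at room temperature; emissions 665 and 620 nm.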

A short description of assay [12]: qHTS assay to identify small molecule agonists of the hypoxia (HIF-1) signaling pathway (AID 1224846; active = well fitted activation curve with a large enough effect in the signal ratio in the repeat runs, not every such curve was filed as active; the % refers to the signal ratio). In a few lines: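 HRE-bla ME-180 beta-lactamase reporter cells in medium with 0.5% dialyzed FBS, pre-incubated 5 h then exposed to compounds 17 h at 37C, 5% CO2; reporter induction read with CCF4-AM FRET substrate.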
The nature of assay [13]: qHTS assay to identify small molecule agonists of H2AX - cell viability counter screen (AID 1224847; calls by dose curve; note: top concentration of the series differs between compounds; nearly all actives have a fitted effect of over 30% in size). The method in brief: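 Cytotoxicity counter screen in wild-type CHO-K1 cells: a 3 hr compound treatment at 37C across 15 concentrations, followed by CellTiter-Glo luminescence to gauge viable cells.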
Assay [14] deals with Luciferin 4-monooxygenase (Photinus pyralis) (UniProt P08659). Kind of assay: qHTS assay to identify small molecule inhibitors of firefly luciferase (AID 1224835). Note: nearly all actives have a fitted effect of over 25% in size. In a few lines:
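Quantitative HTS format; KM concentrations of both substrates. Purified P. pyralis FLuc activity quantified from luminescence images.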

The target in assay [15] is Nuclear receptor subfamily 1 group I member 3 (Homo sapiens) (UniProt Q14994). In words: qHTS assay to identify small molecule agonists of the constitutive androstane receptor (CAR) signaling pathway (AID 1224839). Note: nearly all actives have a fitted effect of over 15% in size. The method in brief:
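Cells were plated and incubated 4 hrs, then dosed with compounds at 15 concentrations. PK11195 was added to 0.75 uM final. After 24 hrs at 37 C, luciferase luminescence was measured.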

A short description of assay [16]: qHTS assay to identify small molecule antagonists of the retinoid acid receptor (RAR) signaling pathway - cell viability counter screen (AID 1159551). Note: nearly all actives have a fitted effect of over 35% in size. In a few lines:
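C3RL4 RARE-luciferase cells, 1,000/well, incubated overnight, then dosed with compound plus 1 uM retinol (final). After 6 hr at 37 C, viability read by CellTiter-Glo ATP luminescence following 30 min at room temperature.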

The target of assay [17] is Nuclear receptor subfamily 1 group I member 3 (Homo sapiens) (UniProt Q14994). Kind of assay: qHTS assay to identify small molecule antagonists of the constitutive androstane receptor (CAR) signaling pathway (AID 1224838). Note: nearly all actives have a fitted effect of over 40% in size. The method in brief: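 HepG2 cells stably carrying hCAR and a CYP2B6-2.2kb luciferase reporter, seeded 4 hrs before compound (15 concentrations). Stimulated with 50 nM CITCO for 24 hr at 37 C. ONE-Glo luminescence read after 30 min at room temperature.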

Assay [18] is described as follows: qHTS assay to identify small molecule agonists of the estrogen related receptor signaling pathway with the pleiotropic PPARgamma coactivator (PGC) from Tox21 10K library (AID 1224842). Note: nearly all actives have a fitted effect of over 15% in size. In a few lines:
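PGC/ERR reporter cells (NTP line) were seeded 2,000 per well, rested 6 h at 37 C/5% CO2, then pin-dosed with compounds in DMSO for 18 h at 37 C; luciferase read by One-Glo luminescence after 30 min at room temperature.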

Assay [19] can be described thus: qHTS assay to identify small molecule antagonists of the estrogen related receptor (ERR) signaling pathway from Tox21 library (AID 1224848). Note: nearly all actives have a fitted effect of over 50% in size. Note: potency is the fitted concentration of half-maximal effect. In a few lines:
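Screening used an ERR reporter line supplied by NTP, exposed for 18 h at 37 C to library compounds delivered in DMSO. Signal was luciferase luminescence developed with ONE-Glo at room temperature for 30 min.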

Inconclusive results are not listed. A number with no mark means an inactive call. Calls of active or inactive are those of the source. Unless noted, calls come from the whole dose curve; as a rule, active = well fitted curve in the direction sought with a large enough effect in the repeat runs; inconclusive = weak or mixed curves; inactive = no such curve, though single readings can be large; an effect the other way counts as inactive or inconclusive.

Chain of Thyrotropin receptor (Homo sapiens) (P16473 whole entry, looked up): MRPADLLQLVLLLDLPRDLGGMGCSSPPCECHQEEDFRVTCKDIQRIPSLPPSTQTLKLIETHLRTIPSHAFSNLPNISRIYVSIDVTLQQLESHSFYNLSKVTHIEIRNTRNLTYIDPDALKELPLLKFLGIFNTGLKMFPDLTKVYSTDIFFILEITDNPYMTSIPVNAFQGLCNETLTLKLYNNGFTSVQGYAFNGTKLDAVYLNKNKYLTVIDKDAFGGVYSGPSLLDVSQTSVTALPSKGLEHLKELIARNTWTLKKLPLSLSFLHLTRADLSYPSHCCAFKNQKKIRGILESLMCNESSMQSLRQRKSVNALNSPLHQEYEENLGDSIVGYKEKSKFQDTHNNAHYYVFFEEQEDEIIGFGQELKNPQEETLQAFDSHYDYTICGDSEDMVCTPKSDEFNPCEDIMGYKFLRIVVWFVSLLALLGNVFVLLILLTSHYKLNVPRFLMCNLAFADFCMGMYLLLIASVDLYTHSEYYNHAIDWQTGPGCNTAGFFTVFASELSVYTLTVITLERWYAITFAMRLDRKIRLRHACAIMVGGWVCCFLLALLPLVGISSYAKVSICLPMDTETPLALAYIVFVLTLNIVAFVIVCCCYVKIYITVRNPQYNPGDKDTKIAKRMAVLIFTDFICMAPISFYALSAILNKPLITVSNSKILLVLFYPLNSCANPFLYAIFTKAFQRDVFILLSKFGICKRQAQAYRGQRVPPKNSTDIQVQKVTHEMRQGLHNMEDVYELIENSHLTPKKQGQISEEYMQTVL
Chain of Retinoic acid receptor RXR-alpha (Homo sapiens) (P19793 whole entry, looked up): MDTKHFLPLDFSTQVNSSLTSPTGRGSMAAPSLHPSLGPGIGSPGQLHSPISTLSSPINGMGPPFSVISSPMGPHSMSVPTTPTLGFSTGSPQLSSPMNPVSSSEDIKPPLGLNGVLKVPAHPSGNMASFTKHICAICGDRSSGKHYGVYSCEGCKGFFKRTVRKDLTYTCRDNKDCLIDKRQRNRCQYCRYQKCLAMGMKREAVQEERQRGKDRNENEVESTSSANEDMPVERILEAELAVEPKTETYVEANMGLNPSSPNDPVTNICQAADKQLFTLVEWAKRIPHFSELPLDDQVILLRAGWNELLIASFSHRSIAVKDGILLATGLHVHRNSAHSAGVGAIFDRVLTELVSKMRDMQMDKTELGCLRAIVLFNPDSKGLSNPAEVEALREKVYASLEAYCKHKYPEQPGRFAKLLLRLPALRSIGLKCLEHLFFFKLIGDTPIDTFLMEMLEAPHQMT
Chain of Luciferin 4-monooxygenase (Photinus pyralis) (P08659 whole entry, looked up): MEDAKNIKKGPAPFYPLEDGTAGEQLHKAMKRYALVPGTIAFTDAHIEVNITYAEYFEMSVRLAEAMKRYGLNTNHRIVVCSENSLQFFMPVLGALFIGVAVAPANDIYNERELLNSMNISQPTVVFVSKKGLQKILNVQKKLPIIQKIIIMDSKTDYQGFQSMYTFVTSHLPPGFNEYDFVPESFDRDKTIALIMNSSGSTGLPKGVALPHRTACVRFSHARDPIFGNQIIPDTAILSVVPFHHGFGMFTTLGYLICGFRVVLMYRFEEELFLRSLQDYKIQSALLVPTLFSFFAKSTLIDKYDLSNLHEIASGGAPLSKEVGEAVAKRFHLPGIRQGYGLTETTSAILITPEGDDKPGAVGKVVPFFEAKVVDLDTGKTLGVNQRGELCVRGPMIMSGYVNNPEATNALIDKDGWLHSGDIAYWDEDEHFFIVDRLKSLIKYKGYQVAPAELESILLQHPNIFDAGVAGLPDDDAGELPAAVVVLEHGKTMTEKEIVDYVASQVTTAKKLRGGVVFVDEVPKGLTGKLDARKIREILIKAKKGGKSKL
Chain of Nuclear receptor subfamily 1 group I member 3 (Homo sapiens) (Q14994 whole entry, looked up): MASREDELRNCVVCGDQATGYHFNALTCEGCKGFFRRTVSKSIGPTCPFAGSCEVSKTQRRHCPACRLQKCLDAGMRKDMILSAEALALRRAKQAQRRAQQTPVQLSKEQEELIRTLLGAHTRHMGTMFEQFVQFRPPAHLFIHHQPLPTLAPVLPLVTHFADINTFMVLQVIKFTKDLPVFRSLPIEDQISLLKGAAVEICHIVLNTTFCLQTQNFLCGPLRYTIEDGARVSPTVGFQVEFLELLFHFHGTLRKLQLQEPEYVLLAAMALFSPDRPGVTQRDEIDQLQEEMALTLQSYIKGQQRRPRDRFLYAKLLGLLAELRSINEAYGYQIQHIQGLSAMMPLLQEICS

Consider `C[N+](C)(C)CC(O)CCl` (configuration not stated), for which the Potency result in assay [1], in [3], in [4], in assay [5], in assay [7] and in assay [13] was “inactive” in each case. The result in [2], in [6], in assay [8], in assay [9], in assay [10] and in assay [11] was inactive. Also, in assay [12], the call was inactive.
Turning to `NS(=O)(=O)c1cc2c(cc1Cl)NC(CC1CCCC1)NS2(=O)=O` (configuration not stated), the Potency entry in assay [1], in assay [3], in assay [4], in assay [5], in assay [14] and in assay [7] was “inactive” throughout. Further, the Potency result in assay [15] and in [13] was “inactive” each time. The result in [2], in [6], in assay [8], in assay [9], in [10] and in assay [11] was inactive.
Take `COC(=O)CCC(=O)O`: the Potency result in assay [1], in assay [4], in [5], in assay [7] and in [13] was “inactive” in each case. For the same molecule, the outcome in assay [2], in assay [16], in assay [6], in assay [9], in [10] and in assay [11] was inactive. Further, the molecule was called inactive in assay [12].
As for `COC(OC)C(C)c1ccccc1` (configuration not stated), the Potency entry in assay [1], in assay [4], in assay [5], in [14] and in assay [7] was “inactive” throughout. Besides, the result in [2], in [16], in [8], in assay [9], in assay [10] and in assay [11] was inactive. Moreover, in assay [12], the molecule was called inactive.
With `CN(C1CCCCC1)S(=O)(=O)c1ccccc1N`, the Potency result in [1], in assay [4], in [5], in [7], in [17] and in assay [13] was “inactive” each time. Also, the Potency result in [19] is “inactive”. Moreover, the molecule was called inactive in assay [2], in [16], in [6], in [18], in [9] and in assay [10]. Also, the result in assay [11] and in [12] was inactive.
`Nc1ccnc(=O)[nH]1`: the Potency entry in [1], in [3], in assay [4], in [5], in [14] and in assay [7] was “inactive” throughout. For the same molecule, the Potency result in [13] is “inactive”. Moreover, the molecule was called inactive in [2], in [6], in assay [8], in assay [9], in [10] and in [11]. The outcome in assay [12] was inactive.
As to `SCCSCCS`, the Potency entry in [1], in assay [3], in [4], in assay [5], in assay [14] and in assay [7] was “inactive” throughout. The outcome in assay [2], in [6], in assay [8], in assay [9], in [10] and in assay [11] was inactive. In addition, the molecule was called inactive in [12].
With `Cc1nc(C)nc(N2C[C@@H](C)N(c3ccnc([C@@H](C)O)n3)[C@@H](C)C2)n1`, the Potency result in assay [1], in assay [4], in assay [14], in [7] and in assay [13] was “inactive” each time. Moreover, the molecule was classed as inactive in assay [2], in assay [16], in [8], in assay [18], in [9] and in assay [10]. In addition, the molecule was classed as inactive in [11] and in assay [12]. The Potency in [19] is 13.3 µM (active).
With `CC1(N)CCC(C(C)(C)N)CC1` (configuration not stated), the Potency result in assay [1], in [4], in assay [5], in assay [7] and in [13] was “inactive” throughout. For the same molecule, the result in assay [2], in [16], in assay [6], in assay [9], in assay [10] and in assay [11] was inactive. Also, the molecule was classed as inactive in assay [12].
In the case of `CCN(CC)C(=O)C1CN2CCc3cc(OC)c(OC)cc3C2CC1OC(C)=O` (configuration not stated), the Potency entry in [1], in assay [3], in [4], in assay [5], in assay [14] and in assay [7] was “inactive” in each case. The Potency entry in [13] was “inactive”. Further, the call in [2], in assay [8], in assay [9], in [10], in [11] and in assay [12] was inactive.

The values above are taken from PubChem BioAssay (Tox21).
